The experiment concerns the target AMP-activated protein kinase, AMPK (Homo sapiens) (UniProt P54646+O43741+P54619+Q9UGJ0+Q9Y478+Q13131+Q9UGI9). The experiment is described as follows: AMP-dependent Kinase enzyme assay. An in vitro enzyme assay that detects ADP turnover that is directly proportional to AMPK activity. This uses naive AMPK that is activated during the assay with MK-8722. The format is functional. Details: scale not given: direction of the effect not stated beside the values. The conditions noted are these: 30 µM.
Consider `CC1CN(Cc2cccc(CN)c2)CCO1` (centres undefined), for which the Percent Effect was -4.57%. To `COc1coc(CN2CCCC3(CCC(=O)N(C4CC4)C3)C2)cc1=O` (centres undefined) belongs -2.13%; to `CNS(=O)(=O)CC(=O)N(C1CC1)C1Cc2ccccc2C1`, -3.11%. Take `CN(Cc1cccc(O)c1)Cc1cnn(C)c1`: the Percent Effect was -1.1%. For `CCc1nn(C)c(Cl)c1CN1CCC2(C1)CN(C)C(=O)O2` (centres undefined) the value was 6.22%; for `Cn1nnnc1SCC1(O)CCCCC1`, 32.1%.

Turning to `Cn1cnc(S(=O)(=O)N2CCCC2c2ccnc3nccn23)c1` (centres undefined), the Percent Effect amounted to 0.76%. Regarding `COc1ccc(CN(C)C(=O)CN2CC(n3cccn3)C2)cc1F`, the Percent Effect was -4.28%. Consider `CCCC(=O)NCCc1cc(NC)nc(-c2ccccn2)n1`, for which the Percent Effect is -2.74%. To `NC(=O)c1ccc(CNC(=O)NCc2cc[nH]n2)cc1` belongs -5.62%; to `CN1C(=O)c2ccc(C(=O)N(Cc3cnn(C)c3)C3CC3)cc2C1=O`, 11.4%. Turning to `CCN1CCC(CC(=O)NCCc2nc(N)cc(O)n2)CC1`, the Percent Effect is 0.153%.

As to `O=C(COCC1CCCO1)N(Cc1cccnc1)c1ccc(F)cc1` (centres undefined), the Percent Effect is -8.95%. For `CCc1onc(C)c1C(=O)N1CCN(c2ncc3c(n2)CCOC3)CC1` the value was 13%. For `COCCNc1ccc(CC2CCCN(c3ncccn3)C2)nn1` (centres undefined) the value was 6.13%; for `CN1CCN(C2CCN(C(=O)CCC3CCCC3)CC2)CC1`, 7.72%; for `Cc1nnc(CN(Cc2ccco2)Cc2cccc3c2OCO3)n1C`, -4.86%.

On to `CC(O)CN1CCN(Cc2coc(-c3ccccc3Cl)n2)CC1` (centres undefined), for which the Percent Effect was -13.3%.

As to `CSCCC(=O)N1CCN(CC(O)C(C)(C)C)CC1` (centres undefined), the Percent Effect was -4.07%.

The record behind these values is ChEMBL document CHEMBL3988442, “University of Dundee, Small-Polar-MMV Screening Library” (2021).
